# Source: PubChem BioAssay
# CCT modulator: cytosolic chaperonin activity modulation; purified chaperonin ATPase assay, HTRF ADP detection, 30 min; 360,000 tested, 0.3% active; activity change, % (no concentration beside the values), hits read low; in the data active means activity change below about -30%
#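 We incubate TRiC, 40 or 20 nM final, with library compounds at 76 uM and 10 uM ATP for 30 min at 37 °C. ADP formed is detected with Transcreener HTRF reagents after 30 min at room temperature.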
# Mm-Cpn inhibitor: M. maripaludis TRiC chaperonin inhibition | purified Mm-Cpn ATPase, ADP Transcreener TR-FRET | Potency, µM (top dose mostly 76.9 µM), most hits filed as inhibitors | 330,000 tested, 0.031% active | AID 504842; further: nearly all actives have a fitted effect of over 80% in size
#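 Eu-cryptate anti-ADP/ADP-d2 competition gives a ratio inversely related to ADP. Enzyme at 25 nM was pre-exposed to compound for 10 min, then given 10 uM ATP for 30 min, 37°C throughout.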
# GLP-1R agonist: GLP-1 receptor (human) agonism | P43220 | HEK293 GLP-1R CRE-luciferase, luminescence, 4-6 h; cells express a hypersensitive GLP-1R form | Potency, µM (titrated, usually from 45.6 µM), hits mostly activators | 380,000 tested, 0.007% active
# Target sequence (P43220 whole entry, looked up): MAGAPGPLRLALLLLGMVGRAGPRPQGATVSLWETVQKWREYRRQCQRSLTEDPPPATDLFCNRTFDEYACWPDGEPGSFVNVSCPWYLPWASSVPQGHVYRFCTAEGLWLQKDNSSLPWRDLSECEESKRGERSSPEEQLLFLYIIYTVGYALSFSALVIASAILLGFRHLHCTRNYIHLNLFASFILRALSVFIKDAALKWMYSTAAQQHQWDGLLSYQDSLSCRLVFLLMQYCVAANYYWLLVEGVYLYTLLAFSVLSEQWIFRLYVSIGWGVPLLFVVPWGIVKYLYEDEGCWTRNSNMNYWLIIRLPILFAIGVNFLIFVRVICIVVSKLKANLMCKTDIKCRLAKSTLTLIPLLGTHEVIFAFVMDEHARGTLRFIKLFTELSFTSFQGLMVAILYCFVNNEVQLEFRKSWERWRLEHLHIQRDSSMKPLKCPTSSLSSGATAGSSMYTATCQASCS
# uPA generation: blocks generation of uPA at the cell surface; cell surface uPA generation assay, qHTS; Potency, µM (top dose mostly 38.3 µM), usual class: inhibitors; 330,000 tested, 0.31% active; active means well fitted inhibition curve with a large enough effect; inconclusive means small, poorly fitted or top-dose-only effect; inactive means no such curve, though single readings can be large or run the other way; tested in mouse RAW 264.7 cells; further: nearly all actives have a fitted effect of over 55% in size
# HEK293 tox: cytotoxicity counter-screen for GLP-1 receptor inverse agonists. HEK293 cAMP-luciferase reporter cells, luminescence, 24 h. Potency, µM (doses to about 38.3 µM), actives largely listed as inhibitors. 410,000 tested, 0.13% active. AID 624418;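 further: loss of luciferase light is scored as toxicity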
#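 Luminescence readout: signal drop marks cytotoxicity. Plated cells grew 12 h at 37 °C, 5% CO2, received 23 nL compound for 24 h, then got luciferase reagent, read after 12 min at RT.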
# GLP-1R inv ag: GLP-1 receptor (human) inverse agonism; P43220; HEK293 GLP-1R CRE-luciferase, luminescence, 24 h; GLP-1R form is constitutively active; Potency, µM (highest dose often 38.3 µM), hits mostly inhibitors; 410,000 tested, 1.6% active; further: nearly all actives have a fitted effect of over 55% in size
#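 qHTS in 1536-well format: reporter HEK293 cells expressing constitutive GLP-1R activity in DMEM + 10% Nu serum, 24 hr with compounds at 37 deg C, luminescence read after 12 min with detection reagent.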
# A number is an active result; - = inactive; ? = inconclusive; . = no result shown; [ ] = dose if it differs, or a comment. Hits are enriched below; roughly 2.2% of the tested compounds scored in any of these assays. Unless noted, the call rests on the fitted dose curve; in most records, active means well fitted curve in the direction sought with a large enough effect; inconclusive means small, poorly fitted or top-dose-only effect, or another doubt; inactive means no such curve, though single readings can be large; an effect the other way counts as inactive or inconclusive.
SMILES,CCT modulator,Mm-Cpn inhibitor,GLP-1R agonist,uPA generation,HEK293 tox,GLP-1R inv ag
COC(=O)C1CCN(c2nc3ccccc3nc2C(C#N)C(=O)OCC(C)C)CC1 (stereo not drawn),-40,-,-,-,-,-
CN1CCN(c2ccc3c(c2)C2CC3CCN2C(=O)OCc2ccccc2)CC1 (stereo not drawn),-,.,-,?,-,10µM
CC(NC(=O)CSCc1ccccc1Br)c1ccccc1 (stereo not drawn),-,-,-,-,-,?
CC(=O)c1cccc(NC(=O)c2cnn3ccccc23)c1,-,-,-,-,-,-
COc1cc(/C=N/NS(=O)(=O)c2ccc(C)cc2)ccc1OCc1ccc(C(=O)O)cc1,-,-,-,-,-,2.82µM
O=S(=O)(c1ccc(-c2csc(=Nc3ccc(OC(F)(F)Cl)cc3)n2CCCO)cc1)N1CCCC1,.,.,.,.,-,10µM
COc1ccc(CNCCc2ccc(Cl)cc2)cc1OCc1ccccc1,-,-,-,-,?,?
CC1Cn2c(C(=O)NCc3ccccc3Cl)cc3cccc(c32)S1 (stereo not drawn),.,.,.,.,-,11µM
CC1S/C(=N\N=C\c2cccc([N+](=O)[O-])c2)N(C(C)(C)C)C1=O (stereo not drawn),-,-,-,-,-,3.5µM
Cc1ccc(NC(=O)CCN2C(=O)C3CCCCC3C2=O)cc1[N+](=O)[O-] (stereo not drawn),-53,-,-,-,-,-
CN1CCN(c2nc3c(c(=O)[nH]c(=O)n3C)n2Cc2cccc(Br)c2)CC1,-,-,-,-,-,-
CC(C)(C)OC(=O)N1CCC(c2c(C(=O)NCCN3CCOCC3)cnn2-c2ccc(F)cc2F)CC1,.,.,.,.,-,-
Cc1ccc(CNC(=O)NC2COc3ccccc3C2)cc1 (stereo not drawn),.,.,.,.,-,-
COc1cc(C)c(Cl)c(C)c1S(=O)(=O)NC1CC(C)(C)NC(C)(C)C1,-,-,-,?,-,5.6µM
Cc1nc(SCC(=O)NCC2CCCO2)c2cc(-c3ccccc3)sc2n1 (stereo not drawn),-,-,-,8.91µM,-,?
Cc1cc(F)ccc1NC(=O)c1ccc(NS(=O)(=O)c2cc(C(C)(C)C)ccc2C)cc1,-,-,-,-,?,4.5µM
Cc1cc(C)cc(OCC(O)CN2CCN(Cc3ccc4c(c3)OCO4)CC2)c1 (stereo not drawn),-,-,-,-,-,2.2µM
Cc1ccc2[nH]c3c(c2c1)CCCC3NCCO (stereo not drawn),-,-,-,-,-,10µM
COc1ccc(NC(=O)c2ccc3c(c2)NC(=O)CS3)cc1,-,-,-,-,-,-
COCCn1c(C)cc(C(=O)CSc2nc3ccccc3c(=O)n2Cc2ccco2)c1C,-,-,-,-,-,-
Cc1cc(-c2ccc(C)c(S(=O)(=O)NCc3cccs3)c2)on1,.,.,.,.,-,?
OCCCc1nc2ccccc2n1CCc1ccccc1,-,-,-,.,-,-
O=C1[C@H]2[C@@H](c3ccc(C(F)(F)F)cc3)N[C@]3(CCCN(Cc4ccc(F)cc4)C3=O)[C@H]2C(=O)N1Cc1ccccc1,-,.,-,.,?,8.9µM
CCC1CCCCN1C(=O)CSc1nnc(-c2c[nH]c3ccccc23)o1 (stereo not drawn),-,-,-,-,-,11.2µM
C=CCc1ccc(OCC(O)CO)c(OC)c1 (stereo not drawn),-,-,-,-,-,-
SMILES,CCT modulator,Mm-Cpn inhibitor,GLP-1R agonist,uPA generation,HEK293 tox,GLP-1R inv ag
CCOCCCN(Cc1ccco1)C(=O)c1cc2c(s1)-c1c(C)cccc1OC2,.,.,.,.,-,?
CNc1sc(C(=O)c2ccc(F)cc2)c(N)c1-c1nc2ccccc2s1,-,-,-,.,11.2µM,-
O=C(CN1C(=O)c2ccccc2S1(=O)=O)c1ccc(F)cc1,-,-,-,?,-,2.2µM
COc1ccc(NC(=O)[C@H](Cc2c[nH]c3ccccc23)NC(=O)[C@@H]2Cc3ccccc3CN2)cc1,-,-,-,-,-,5.62µM
CCOC(=O)C1(N(CC)CC)Sc2cc(C)ccc2NC1=O (stereo not drawn),-,-,-,-,?,6.31µM
CCn1nc([N+](=O)[O-])c(C(C#N)c2nc3cc(C(F)(F)F)ccc3s2)c(Cl)c1=O (stereo not drawn),-,-,-,.,5.01µM,-
Cc1ccc(Oc2nc3ccccn3c(=O)c2/C=C(\C#N)c2nc3ccccc3s2)c(C)c1,.,.,.,.,-,-
CCc1ccccc1NC(=O)CN1C(=O)CCn2nc(-c3cccn3C)cc21,.,.,.,.,-,-
CC(=O)C[C@H]1[C@H](O[C@H]2[C@H](OC(C)C(=O)N[C@@H](C)C(=O)N[C@H](CCC(=O)N[C@@H](CCCCN)C(=O)N[C@H](C)C(=O)O)C(N)=O)[C@@H](NC(=O)O)C(O)O[C@@H]2CO)O[C@H](CO)[C@@H](O)[C@@H]1O (stereo partly drawn),.,.,-,.,.,.
CCc1ccc(NC(=O)c2cnn(-c3c(C)cccc3C)c2C2CCNCC2)cc1,.,.,-,.,-,?
COc1ccc(-c2oc3ccccc3c(=O)c2OC(=O)c2ccc(C)cc2)cc1,-,-,-,-,-,-
Cc1cccc(/C=N/NC(=O)c2ccccc2OCc2cccc(Br)c2)n1,-,-,-,-,?,11µM
C[C@]1(O)CC(=O)C=C[C@H]1Nc1ccccc1,-,.,-,8.9µM,?,?
CCC(=O)OC1C(N(C)C)CC(C)O[C@H]1O[C@H]1[C@H](C)[C@@H](O[C@H]2CC(OC)[C@@H](O)C(C)O2)[C@H](C)C(=O)O[C@@H](CC)[C@](C)(O)[C@@H](O)[C@H](C)C(=O)[C@@H](C)C[C@]1(C)O (stereo partly drawn),.,.,-,.,.,.
COc1ccc(-n2nnnc2C2CCN(S(=O)(=O)c3ccc(NC(C)=O)cc3)CC2)cc1,.,.,.,.,-,-
